Experimental findings from PubChem BioAssay (Tox21) are described below.

A number with no mark means an inactive call. Inconclusive results are not listed. Calls of active or inactive are those of the source. Unless noted, calls come from the whole dose curve; as a rule, active = well fitted curve in the direction sought with a large enough effect in the repeat runs; inconclusive = weak or mixed curves; inactive = no such curve, though single readings can be large; an effect the other way counts as inactive or inconclusive.

Test [1] is described as follows: qHTS assay to identify small molecule agonists of H2AX (AID 1224845; active = well fitted activation curve with a large enough effect in the signal ratio in the repeat runs, not every such curve was filed as active; the % refers to the signal ratio). An outline of the steps:
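Wild-type CHO-K1 cells, plated overnight, exposed 3hr at 37C to 15 concentrations (0.76% DMSO final). Lysed, then HTRF anti-pH2AX (S139) cryptate and anti-H2AX-d2 antibodies, 24 hr room temperature; 665/620 nm emission read.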

The nature of test [2]: qHTS assay to identify small molecule agonists of H2AX - cell viability counter screen (AID 1224847; calls by dose curve; note: nearly all actives have a fitted effect of over 30% in size; note: potency is the fitted concentration of half-maximal effect). The method, boiled down: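 We seed wild-type CHO-K1 cells overnight, treat them for 3 hr at 37C with compounds in 15-concentration series, and quantify remaining viability by CellTiter-Glo luminescence.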
On the technique in general: Quantitative high-throughput screening tests each substance at several concentrations.

Test [3] can be described thus: qHTS assay to identify small molecule antagonists of the estrogen related receptor (ERR) signaling pathway from Tox21 library (AID 1224848). Note: nearly all actives have a fitted effect of over 50% in size. Note: potency is the fitted concentration of half-maximal effect. The method, boiled down:
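Luminescent reporter read-out (ONE-Glo) from NTP's ERR cell line after 18 h treatment at 37 C with DMSO-dissolved Tox21 compounds; cells pre-plated 6 h beforehand at 2,000 per well.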

Test [4] can be described thus: qHTS assay to identify small molecule agonists of the estrogen related receptor (ERR) signaling pathway from Tox21 library (AID 1224849; calls by dose curve; note: nearly all actives have a fitted effect of over 15% in size). The conditions noted are these: ERR reporter cell line, ONE-Glo luciferase, 18 h; at 92.4 µM (top of the series) unless noted. An outline of the steps: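 We plated ERR reporter cells, waited 6 h, added compounds in DMSO by pin tool and incubated them 18 h at 37 C. ONE-Glo was then added and luminescence read after 30 min.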

Test [5] is described as follows: qHTS RealTime-Glo MT Cell Viability Assay in HepG2 cells - 24 hour (AID 1224867). Note: nearly all actives have a fitted effect of over 50% in size. Note: potency is the fitted concentration of half-maximal effect. The method, boiled down:
(§1)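 HepG2 suspension premixed with RealTime-Glo reagents is plated at 600 cells per well and left 5 h at 37 C/5% CO2. Compounds in DMSO then go in, and bioluminescence reflecting viable cell number is recorded over 40 h.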

Test [6] is described as follows: A CellTox Green Cytotoxicity Assay to monitor cytotoxicity in HEK293 cells - 0 hour (AID 1224869). Note: nearly all actives have a fitted effect of over 50% in size. An outline of the steps:
(§2)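 Each value comes from one timepoint of a single continuous run in which HEK293 cells with CellTox Green were exposed to compound for up to 40 h at 37 C, dye fluorescence rising with cell death.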

Test [7] in a line: qHTS RealTime-Glo MT Cell Viability Assay in HepG2 cells - 40 hour (AID 1224870). Note: nearly all actives have a fitted effect of over 50% in size. Note: potency is the fitted concentration of half-maximal effect. The method, boiled down:
(§3)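 HepG2 cells (600/well) mixed with RealTime-Glo MT reagent, settled 5 h at 37 C/5% CO2 before compound addition. Nonlytic NanoLuc luminescence from viable-cell prosubstrate reduction read repeatedly during 40 h treatment at 37 C.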

A short description of test [8]: A CellTox Green Cytotoxicity Assay to monitor cytotoxicity in HEK293 cells - 40 hour (AID 1224871). Note: nearly all actives have a fitted effect of over 45% in size. Note: potency is the fitted concentration of half-maximal effect. The method, boiled down:
as §2

Test [9] is described as follows: qHTS RealTime-Glo MT Cell Viability Assay in HEK293 cells - 16 hour (AID 1224872). Note: nearly all actives have a fitted effect of over 50% in size. Note: potency is the fitted concentration of half-maximal effect. An outline of the steps: (§4)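 Reads taken at 0, 8, 16, 24, 32 and 40 h from the same wells. HEK293 cells (600/well) carried RealTime-Glo reagents from seeding, with compound added after a 5 h settle at 37 C.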
The nature of test [10]: qHTS RealTime-Glo MT Cell Viability Assay in HepG2 cells - 8 hour (AID 1224873). Note: nearly all actives have a fitted effect of over 55% in size. An outline of the steps: as §3
The nature of test [11]: A CellTox Green Cytotoxicity Assay to monitor cytotoxicity in HEK293 cells - 24 hour (AID 1224875). Note: nearly all actives have a fitted effect of over 45% in size. Note: potency is the fitted concentration of half-maximal effect. An outline of the steps:
as §2

Test [12] can be described thus: A CellTox Green Cytotoxicity Assay to monitor cytotoxicity in HepG2 cells - 16 hour (AID 1224876). Note: nearly all actives have a fitted effect of over 45% in size. The method, boiled down: (§5)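 Continuous culture of HepG2 cells with a membrane-impermeant DNA dye; rising fluorescence marks dead cells. Compound exposure lasted up to 40 h at 37 C, with reads every 8 h from 0 h.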
Test [13] can be described thus: qHTS RealTime-Glo MT Cell Viability Assay in HepG2 cells - 32 hour (AID 1224877). Note: nearly all actives have a fitted effect of over 55% in size. Note: potency is the fitted concentration of half-maximal effect. The method, boiled down: as §1
A short description of test [14]: A CellTox Green Cytotoxicity Assay to monitor cytotoxicity in HepG2 cells - 24 hour (AID 1224878). Note: nearly all actives have a fitted effect of over 45% in size. Note: potency is the fitted concentration of half-maximal effect. The method, boiled down:
as §5

Test [15] in a line: A CellTox Green Cytotoxicity Assay to monitor cytotoxicity in HepG2 cells - 40 hour (AID 1224879). Note: nearly all actives have a fitted effect of over 40% in size. Note: potency is the fitted concentration of half-maximal effect. An outline of the steps: as §5
Test [16] is described as follows: qHTS RealTime-Glo MT Cell Viability Assay in HEK293 cells - 0 hour (AID 1224880). An outline of the steps:
(§6)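 qHTS format; HEK293 cells with NanoLuc/prosubstrate reagent, 37 C/5% CO2 for 5 h pre-dosing; compounds 23 nL in DMSO; luminescence at each time point reflects viable cells.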

Test [17] in a line: qHTS assay to identify small molecule agonists of the hypoxia (HIF-1) signaling pathway (AID 1224846; active = well fitted activation curve with a large enough effect in the signal ratio in the repeat runs, not every such curve was filed as active; the % refers to the signal ratio). An outline of the steps: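 Measured by blue/green FRET after loading CCF4-AM: beta-lactamase expressed from a hypoxia response element in ME-180 cells. Test agents were delivered in DMSO and left 17 hrs; cells had been plated 5 hrs earlier in low-serum (0.5% dialyzed FBS) medium.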

Test [18] in a line: A CellTox Green Cytotoxicity Assay to monitor cytotoxicity in HEK293 cells - 32 hour (AID 1224881). Note: nearly all actives have a fitted effect of over 40% in size. Note: potency is the fitted concentration of half-maximal effect. An outline of the steps: as §2
A short description of test [19]: qHTS RealTime-Glo MT Cell Viability Assay in HEK293 cells - 32 hour (AID 1224868). Note: nearly all actives have a fitted effect of over 50% in size. Note: potency is the fitted concentration of half-maximal effect. The method, boiled down: as §4
Test [20] is described as follows: qHTS RealTime-Glo MT Cell Viability Assay in HEK293 cells - 40 hour (AID 1224874). Note: nearly all actives have a fitted effect of over 50% in size. Note: potency is the fitted concentration of half-maximal effect. The conditions noted are these: RealTime-Glo luminescence; max response: stronger effect = lower value. The method, boiled down:
as §6
% is set by controls: 0 for no effect and ±100 for the full control effect.

As to `CN1C(=O)C(O)N=C(c2ccccc2)c2cc(Cl)ccc21` (configuration not stated), the Potency result in test [1], in [2], in [3], in test [5], in test [6] and in [7] was “inactive” each time. Moreover, the Potency result in test [8], in test [9], in test [10], in test [11], in [12] and in test [13] was “inactive” in each case. In addition, the Potency result in test [14], in test [15] and in [16] was “inactive” each time. In addition, in [4], the activity change, positive = activation was -0.379%.
Regarding `Oc1ccc(Cl)c(Cl)c1Cl`, the Potency entry in test [1], in [5], in test [6], in [7], in test [10] and in [12] was “inactive” each time. Also, the Potency result in [13], in test [16] and in test [18] was “inactive” throughout. In [17], the compound was called inactive.
As for `CCC(C)(NC(=O)c1cc(Cl)c(C)c(Cl)c1)C(=O)CCl` (configuration not stated), the Potency entry in test [1], in test [6] and in test [16] was “inactive” each time. The Potency is 114 µM (active) in test [2]; 9.75 µM (active) in [3]; 49.3 µM (active) in test [5]; 19.6 µM (active) in [19]; 49.3 µM (active) in test [7]; 43.9 µM (active) in test [8]. The Potency in [9] was 27.7 µM (active); in [20], 13.9 µM (active); in test [13], 49.3 µM (active); in test [15] it was 49.3 µM (active); in test [18], 43.9 µM (active). Moreover, in [4], the activity change, positive = activation was -68.6%.
For the compound `CS/C(C)=N/OC(=O)N(C)SN(C)C(=O)O/N=C(\C)SC`, the Potency result in [1] and in test [6] was “inactive” throughout. The call in test [17] was inactive. For the same compound, the activity change, positive = activation in [4] is -68.2%. The Potency in test [19] was 49 µM (active); in test [9], 38.9 µM (active); in [14] it was 54.9 µM (active); in test [15], 54.9 µM (active).
Take `COP(=S)(OC)Oc1cc(Cl)c(I)cc1Cl`: the Potency result in test [1], in [5], in [19], in test [6], in test [7] and in test [8] was “inactive” in each case. The Potency result in test [9], in test [10], in [11], in [12], in test [13] and in [14] was “inactive” each time. Moreover, the Potency entry in [15], in [16] and in test [18] was “inactive” in each case. Besides, in test [17], the compound was classed as inactive. Moreover, the max response in test [20] was -19.9%.
For `COC(=O)C(Br)CBr` (configuration not stated), the Potency result in [1], in test [2], in test [3], in test [5], in test [19] and in test [6] was “inactive” each time. For the same compound, the Potency entry in [7], in test [8], in test [9], in [10], in test [11] and in test [12] was “inactive” throughout. For the same compound, the Potency entry in test [13], in [14], in test [15], in test [16] and in test [18] was “inactive” throughout. For the same compound, in [4], the activity change, positive = activation is -11.9%. Further, the max response in test [20] was -3.92%.
As for `O=C(O)C1(c2ccc3c(c2)OC[C@H](Cc2ccc(-c4ccccc4)cc2)[C@H]3O)CCCC1`, the Potency entry in test [1], in test [5], in test [6], in test [7], in [10] and in test [13] was “inactive” throughout. For the same compound, the Potency result in test [16] is “inactive”. Besides, the Potency in test [2] was 101 µM (active); in [3], 61.1 µM (active); in test [8], 34.7 µM (active); in test [11] it was 38.9 µM (active); in test [15], 49 µM (active); in [18], 34.7 µM (active). In addition, the activity change, positive = activation in [4] is -42.3%.
On to `CC(C)N(CCC(C(N)=O)(c1ccccc1)c1ccccn1)C(C)C` (configuration not stated), for which the Potency entry in test [1], in test [2], in test [3], in test [5], in test [19] and in test [6] was “inactive” in each case. Moreover, the Potency result in test [7], in [8], in test [9], in [10], in test [11] and in test [12] was “inactive” throughout. Also, the Potency result in test [13], in [14], in test [15] and in test [16] was “inactive” in each case. Moreover, the activity change, positive = activation in test [4] was 2.39% [at 42.5 µM]. The max response in [20] was 2.75%.
